# The full list was thinned out, with hits kept by preference.
# PglD inh: inhibitors of Campylobacter jejuni PglD acetyltransferase | purified PglD enzyme, DTNB colorimetric CoA detection | inhibition, % at 12.5 µM | hit rate 0.098% among 360,000; in the data active = inhibition above about 16%, passing the limit was not always enough; inconclusive = no clear call, values can overlap the other calls
# ERp5 block: blocks human ERp5 reductase activity on insulin; Q15084; ERp5 insulin aggregation, absorbance 650 nm, 90 min; inhibition, % at 9.99 µM; hit rate 0.05% among 350,000; AID 651711;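 active = mean replicate inhibition above about 25%, with every replicate also reaching it, limit read from the data, passing the limit was not always enough; inconclusive = only one of those two criteria met; inactive = neither criterion met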
# Target sequence (Q15084 whole entry, looked up): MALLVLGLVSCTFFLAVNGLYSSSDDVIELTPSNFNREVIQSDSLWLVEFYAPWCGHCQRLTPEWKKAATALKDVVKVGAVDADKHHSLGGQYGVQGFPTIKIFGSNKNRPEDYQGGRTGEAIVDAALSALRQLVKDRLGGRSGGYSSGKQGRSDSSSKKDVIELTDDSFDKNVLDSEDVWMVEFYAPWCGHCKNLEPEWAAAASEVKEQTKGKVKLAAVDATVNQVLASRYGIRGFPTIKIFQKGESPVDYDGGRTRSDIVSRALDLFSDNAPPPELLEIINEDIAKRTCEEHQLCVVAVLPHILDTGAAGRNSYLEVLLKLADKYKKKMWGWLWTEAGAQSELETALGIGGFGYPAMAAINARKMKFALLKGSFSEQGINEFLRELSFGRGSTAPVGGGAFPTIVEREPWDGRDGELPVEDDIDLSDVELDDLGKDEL
# CendR NRP1 mod: NRP-1/CendR interaction modulation; O14786; FAM-RPARPAR peptide binding to NRP-1, fluorescence polarization; inhibition, % at 25 µM; hit rate 0.85% among 360,000; AID 602438;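 active = inhibition or corrected inhibition above about 18%, plus a signal ratio from 0.5 to 1.5, limit read from the data, passing the limit was not always enough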
# PDI inh: blocks human protein disulfide isomerase activity; PDI insulin aggregation turbidity, A650, 90 min; inhibition, % at 10 µM; hit rate 0.052% among 350,000;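 active = mean inhibition across replicates of 30% or more, whatever share of single replicates reach that level; inconclusive = mean inhibition below 30% while every single replicate reaches 30%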
# ALR H2O2 inh: blocks human ALR sulfhydryl oxidase activity; P55789; purified ALR, DTT oxidation, H2O2 HRP-luminol luminescence; inhibition, % (test concentration not listed); hit rate 3.8% among 290,000;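 active = mean replicate inhibition above about 79%, with every replicate also reaching it, limit read from the data; inconclusive = only one of the two criteria met; inactive = mean below limit and not every replicate reaching it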
# Target sequence (P55789 whole entry, looked up): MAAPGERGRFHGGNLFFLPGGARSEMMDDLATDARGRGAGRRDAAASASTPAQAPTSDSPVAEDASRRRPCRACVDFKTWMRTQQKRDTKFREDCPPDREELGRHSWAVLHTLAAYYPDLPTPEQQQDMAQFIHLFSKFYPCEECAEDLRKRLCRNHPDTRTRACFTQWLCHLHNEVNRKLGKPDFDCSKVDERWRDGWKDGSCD
# ARNT TACC3 PPI: disruptors of human ARNT/TACC3 interaction; inhibition, % at 9.99 µM; AlphaScreen His-ARNT PAS-B/GST-TACC3 binding, luminescence; TACC3 fragment carries E629A point mutation; AID 623870; hit rate 0.66% among 390,000;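 active = mean inhibition of replicates at least 50% and at least half of replicates each reaching 50%; inconclusive = half or more replicates reach 50% but mean below 50%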
# A number is an active result; – = inactive; ? = inconclusive; · = no result given; + = active, no number.
SMILES,PglD inh,ERp5 block,CendR NRP1 mod,PDI inh,ALR H2O2 inh,ARNT TACC3 PPI
Cc1cc(C)c2c(c1)-c1cc(C)nn1C(c1cccnc1)N2 (centres undefined),–,–,–,·,99,–
CCn1nc(-c2cccs2)nc2c(=O)n(C)c(=O)nc1-2,–,·,30,?,·,–
CCCN1[C@@H]2Cn3c(ccc(-c4cccc(OC)c4)c3=O)[C@H]1[C@@H](C(=O)OC)[C@@H]2CO,·,–,·,·,·,·
Cc1ccc(NC(=O)CSc2nnc([C@@H](N)Cc3c[nH]c4ccccc34)o2)c(C)c1,–,·,–,–,98,–
CN(C)c1ccc(NC(=O)CN2C(=O)CN=C(c3ccccc3)c3cc(Cl)ccc32)cc1,–,–,–,–,89,–
O=C(O)[C@H]1[C@H](CO)[C@H]2Cn3c(ccc(-c4cncnc4)c3=O)[C@@H]1N2C(=O)NC1CCCC1,–,–,·,·,·,–
COC(=O)c1nc(-c2ccc3c(n2)C(=O)C(N)=C(OC)C3=O)c(N)c(-c2ccc(OC)c(OC)c2O)c1C,–,–,–,–,–,45
CCCCC/C(=N\O)c1c[nH]c2ccccc12,–,·,–,–,–,–
COc1ccc2[nH]cc(C3=CCNCC3)c2c1,·,·,·,·,97,·
COc1cc(/C=C/C(=O)c2c(O)n(CCc3ccccc3)c(=O)[nH]c2=O)ccc1O,·,–,–,–,97,–
CCCCn1c(N)c(C(=O)OCCOC)c2nc3ccccc3nc21,–,–,–,–,–,·
C=CCN1C(=O)NC(=O)/C(=C\c2ccc(-c3ccccc3[N+](=O)[O-])o2)C1=O,·,–,–,–,98,·
O=C(O)C[C@@H]1CC[C@H]2NC[C@@H](O)COC[C@@H]2O1,–,–,·,·,·,–
CN1CCN(c2ccc([N+](=O)[O-])cc2Cl)CC1,·,–,–,–,–,–
CCN1[C@@H]2Cn3c(ccc(-c4cccc(OC)c4)c3=O)[C@H]1[C@@H](C(=O)OC)[C@@H]2CO,–,–,·,·,·,–
CCCNS(=O)(=O)c1ccc(OCC(=O)N2CCN(Cc3ccc4c(c3)OCO4)CC2)c(C)c1,·,–,–,–,·,–
Cc1nc2c(c(C)nn2-c2ccccc2)c(C)c1CCC(=O)N1CCC2(CC1)OCCO2,–,·,51,–,–,–
C[C@]12CCC3C(CC[C@H]4C[C@@H](O)CC[C@]34C)C1C[C@@H](O)[C@]2(C)O (some centres undefined),–,–,28,–,–,–
O=C(Cc1ccccn1)N1CCCCN2[C@H](CO)[C@@H](c3ccc(-c4ccccc4)cc3)[C@@H]2C1,–,–,·,·,·,–
CCCCCCn1c(O)c(C=Nc2c(C)n(C)n(-c3ccccc3)c2=O)c(=O)[nH]c1=O,–,·,–,–,–,–
COCCNC(=O)Cn1cc(/C=C2\C(=O)NC(=O)N(c3ccccc3F)C2=O)c2ccccc21,–,–,–,–,–,–
O=C(O)[C@H]1[C@H](CO)[C@H]2Cn3c(ccc(-c4ccccc4F)c3=O)[C@@H]1N2C(=O)Nc1ccccc1,–,–,·,·,·,–
CC1C(=O)OC2CCN3CC4OC4(COC(=O)C(C)(O)C1(C)O)C23 (centres undefined),·,–,26,–,·,–
O=C(N/N=C/c1c(O)n(Cc2ccccc2)c(=O)[nH]c1=O)c1ccccc1O,·,·,–,–,–,63
O=c1[nH]c(=O)n(Cc2ccco2)c(O)c1/C=N/N1CCCCC1,·,–,–,–,–,+
SMILES,PglD inh,ERp5 block,CendR NRP1 mod,PDI inh,ALR H2O2 inh,ARNT TACC3 PPI
CCOc1ccc(-n2c(O)c(N=Nc3c(C)n(C)n(-c4ccccc4)c3=O)c(=O)[nH]c2=O)cc1,–,–,–,–,–,60
O=C(N/N=C/c1c(O)n(Cc2ccc(F)cc2)c(=O)[nH]c1=O)c1ccccc1O,–,–,–,–,97,·
CC=Cc1ccc2n(c1=O)C[C@H]1[C@H](CO)[C@@H](C(=O)OC)[C@@H]2N1C(=O)CC (mixture of isomers),–,–,·,·,·,–
O=S(=O)(c1cc(Cl)cc(Cl)c1)N1Cc2cc(-c3ccccc3)ccc2-n2nncc2C1,–,–,23,·,·,·
CCCCC/C(=N/O)c1c(C)[nH]c2ccccc12,·,–,–,–,99,–
CN(C)P1(N(C)C)=Nc2c(c(N)nn2C)C(c2ccccc2)=N1,–,–,–,–,86,–
Cc1ccc(CNC2=NCCS2)cc1,·,–,–,–,–,–
CCc1ccccc1NC(=O)CSc1nnc([C@@H](N)Cc2c[nH]c3ccccc23)o1,–,·,–,–,–,–
O=C1C=CC(=O)C2C1C1(Cl)C(Cl)=C(Cl)C2(Cl)C1(Cl)Cl (centres undefined),–,–,26,–,·,–
C=CCn1c(O)c(N=Nc2c(C)n(C)n(-c3ccccc3)c2=O)c(=O)[nH]c1=S,–,–,–,–,–,63
CN(C)c1ccc(NC(=O)CN2C(=O)CN=C(c3ccccc3)c3ccccc32)cc1,–,·,–,–,99,–
O=C(Cc1ccccc1)N1CCCCN2[C@H](C1)[C@H](c1ccc(C#Cc3ccccc3)cc1)[C@@H]2CO,–,–,·,·,·,–
CCn1nc(/C=C/c2ccccc2)nc2c(=O)n(C)c(=O)nc1-2,·,38,27,–,·,–
Cc1c(N=Nc2c(O)[nH]c(=S)[nH]c2=O)c(=O)n(-c2ccccc2)n1C,–,·,–,–,–,61
CCOC(=O)c1cc(CC)sc1/N=C/c1c(O)[nH]c(=S)[nH]c1=O,–,·,–,–,98,–
O=C(/C=C/c1ccccc1)c1c(O)n(CCc2ccccc2)c(=O)[nH]c1=O,·,–,–,–,–,–
CCN1[C@@H]2c3ccc(-c4ccc(OC)cc4)c(=O)n3C[C@H]1[C@H](CO)[C@H]2C(=O)OC,–,–,·,·,·,–
CCCC/C(=N/O)c1c(C)[nH]c2ccccc12,·,–,–,–,99,–
Cc1c(N=Cc2c(O)n(CCc3ccccc3)c(=O)[nH]c2=O)c(=O)n(-c2ccccc2)n1C,–,·,–,–,–,–
COCCNC(=O)Cn1cc(/C=C2\C(=O)NC(=O)N(c3cccc(C)c3C)C2=O)c2ccccc21,–,–,–,–,92,–
COP(=O)(OC)C1(Nc2ccc(C)cc2)CCCCC1,–,·,–,–,99,–
CN(C)c1ccc(/C=C2/C(=N\O)C3CCN2CC3)cc1,–,–,–,–,99,–
COc1ccc(C#Cc2ccc([C@@H]3[C@@H](CO)N4CCCCN(C(=O)Cc5cccnc5)C[C@@H]34)cc2)cc1,–,–,·,·,·,–
COc1cccc(N2C(=O)NC(=O)/C(=C/c3ccc4c(c3)Cc3ccccc3-4)C2=O)c1,–,–,–,–,–,–
CC1CC(OP(O)(=S)c2ccc(N(C)C)cc2NC(=O)c2cccs2)CC(C)(C)C1 (centres undefined),·,–,–,–,99,–
CCN1/C(=C\C=C\C2=[N+](CC)c3ccccc3C2(C)C)C(C)(C)c2ccccc21,–,·,–,–,88,–
